According to PubChem BioAssay AID720513 (Broad Institute, 2013):
Out of some 2,100 compounds screened, about 480 (23%) were called active. Inconclusive results (about 5%) are left out. A selection follows. Entries with a potency or affinity are not part of this list. Values without a mark were called inactive.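 The calls were made as follows: active = fitted curve reaches 40% activation at or below the top valid concentration, in every replicate test; inconclusive = replicate tests disagree on the call; inactive = the rest, including activity in the opposite direction.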

Test: activators raising PGC1a acetylation in cells, dose response, cell-based, cherry-picked samples, set 6 (AID 720513);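 also: cells made to overexpress flag tagged PGC1a plus GCN5 acetyltransferase by viral infection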
Conditions: U2OS PGC1a acetylation AlphaLISA, overnight, 0 = neutral, -100 = inhibitor control; series mostly up to 19.5 µM; activation (acetylation increase): at the top concentration

| SMILES | activation (acetylation increase) |
| --- | --- |
| COc1ccc(CCNC(=O)c2ccc(Cl)cc2)cc1 | 16.4% |
| COc1ccc(S(=O)(=O)NCCC(=O)NCc2ccc(F)cc2)cc1 | -14.2% |
| COc1cccc(C(=O)NCCS(=O)(=O)N2CCN(C(=O)c3ccco3)CC2)c1 | 3.59% |
| COc1ccc(CCNc2ccc(C(CC(N)=O)NC(=O)c3cc(C)cc(C)c3)cc2[N+](=O)[O-])cc1 (stereo not given) | 7.93% |
| CN(C[C@H]1N[C@@H](CO)[C@@H]1c1ccc(C2=CCCC2)cc1)C(=O)c1cccc(F)c1 | -91.5% |
| Cc1ccsc1C(=O)Nc1cc(Cl)ccc1-n1cncn1 | 28.1% |
| S=c1nc[nH]c2c1cnn2Cc1ccccc1 | -63.3% |
| CCCC[C@@]1(C2CCCC2)Cc2cc(OCC(=O)O)c(Cl)c(Cl)c2C1=O | -24% |
| COC(=O)c1nn(-c2ccccc2)ccc1=O | -18.9% |
| CC(=O)N1/C(=C/c2ccc(N(C)C)cc2)C(=O)c2ccccc21 | 4.01% [at 10 µM] |
| CC1CCCCC1NC(=O)C1CCN(C(=O)NC2CCCCC2)CC1 (stereo not given) | 27.7% |
| O=C1Nc2ccccc2N=C(c2ccccc2)C1N(Cc1ccc(F)cc1)C(=O)c1cccnc1 (stereo not given) | -30.1% |
| COc1ccc(NC(=O)/C(Cl)=C(/Cl)S(=O)(=O)Cc2ccccc2)cn1 | -135% |
| O=C(NCc1ccc2c(c1)OCO2)c1nc(S(=O)(=O)Cc2ccccc2)ncc1Cl | -27.9% |
| N#CCSc1nnc(COc2ccc3ccccc3c2)o1 | -9.11% |
| O=S(=O)(Nc1cccc(CCc2ccccn2)c1)c1ccc2ccccc2c1 | 5.91% |
| C=C[C@H]1CN2CCC1C[C@H]2[C@H](O)c1ccnc2ccc(OC)cc12 (stereo not given in full) | -22.3% |
| CN1/C(=C\C(=O)c2oc3ccccc3c2N)C(C)(C)c2ccccc21 | 18.8% |
| COC(C[C@H]1O[C@@H]1[C@H](O)[C@H](C)OCc1ccccc1)OC | -0.97% |
| COc1ccc2[nH]c(C(=O)O)c(NC(=O)c3ccccc3[N+](=O)[O-])c2c1 | 18.8% [at 10 µM] |
| Cc1nc(Nc2ccc(S(N)(=O)=O)cc2)sc1C(=O)Nc1ccccc1 | -27.8% |
| C[C@@H]1CN([C@H](C)CO)C(=O)CCCn2cc(nn2)CO[C@@H]1CN(C)C(=O)NC1CCCC1 | 18.2% |
| CC(=O)Nc1nc(C)c(Oc2ccc(Cl)cc2)c(=O)[nH]1 | 19.3% |
| CSc1nc2nccc(/C=C\c3ccccc3)n2n1 | 12.5% |
| COC(=O)C(=Cc1ccc(OCc2ccc([N+](=O)[O-])cc2)c(OC)c1)C(=O)OC | -2.54% |

| SMILES | activation (acetylation increase) |
| --- | --- |
| COc1ccc(C(=O)OCC(=O)NCc2ccc3c(c2)OCO3)cc1[N+](=O)[O-] | 15.8% |
| O=C(CSc1nc(O)cc(=O)n1-c1ccccc1)N1CCCCC1 | 8.21% |
| CCCn1c(SC(C)C(=O)NCC2CCCO2)nc2cc(Cl)ccc2c1=O (stereo not given) | 34.2% |
| C[C@@H]1CN([C@H](C)CO)S(=O)(=O)c2ccc(C3=CCCCC3)cc2O[C@H]1CN(C)Cc1ccccc1 | -76.1% [at 21 µM] |
| Oc1ccc(C2CNCCc3c2cc(O)c(O)c3Cl)cc1 (stereo not given) | 2.77% |
| COC(=O)C1CCN(Cc2nnc(-c3ccccc3)o2)CC1 | -1.11% |
| Cc1nc2ccccc2c(=O)n1NC(=O)c1ccc(Cl)c([N+](=O)[O-])c1 | -65% |
| Cc1ccc2nc(SCC(=O)Nc3ccc(F)cc3)nc(=O)n2c1 | -4.69% |
| CC(C(=O)OCn1nnc2ccccc2c1=O)N1C(=O)c2ccccc2C1=O (stereo not given) | 34.9% |
| O=C1C=CC2(C=C1)O[C@H](Cc1ccccc1)[C@@H](Cc1ccccc1)O2 | -115% |
| CCOC(=O)C(CC)(CC)C(=O)/C=C/c1ccc(Br)cc1 | -49% |
| CCOc1ccccc1CNC(=O)c1cc2oc3ccccc3c2n1C | 37.7% |
| CSCCC(NC(=O)c1ccc(Cl)cc1)C(=O)OCC(=O)Nc1cc(Cl)ccc1C (stereo not given) | -30.2% |
| Cc1cccc(NC(=O)CNC(=O)Cn2ncc(Cl)c(Cl)c2=O)c1C | -103% |
| CCOC(=O)c1cn(-c2ccccc2)nc1-c1cccnc1 | 15.8% |
| COc1ccc2c([N+](=O)[O-])c(N3CCCC3)[nH]c2c1 | 22.3% |
| COCCCNC1CS(=O)(=O)CC1O (stereo not given) | 20% |
| COc1ccc(N(C)S(=O)(=O)c2cccc(C(=O)Nc3ccc(-n4cnnn4)cc3)c2)cc1 | 36.9% |
| O=C(c1ccc2ccccc2c1)N1CCCC1 | -0.375% |
| COc1ccc(CCNC(=O)COC(=O)c2ccco2)cc1OC | -6.46% |
| COc1ccc(CCNC(=O)C(=O)NCC2CCCO2)cc1OC (stereo not given) | 2.41% |
| CCC(C)NCCOCCOc1ccc(C)cc1OC (stereo not given) | 19.7% |
| CCOC(=O)c1c(C)nc2sc3c(=O)n(-c4ccc(OC)cc4)cnc3c2c1-c1ccc(OC)cc1 | 28.6% |
| C[C@H]1CN([C@@H](C)CO)C(=O)c2cc(C#Cc3ccccc3)cnc2O[C@H]1CN(C)C(=O)c1ccccn1 | -19.3% |
| CC1CN(C2CCN(C(=O)c3cccc(Cl)c3)CC2)CC(C)O1 (stereo not given) | -9.81% |
